Results reported in the supplement of paper PMC11417369.
± gives the standard deviation of the averaged measurements. Whole data set: some 25,000 sequences, median “ln(normalized median fluorescence intensity)” near 8.9, cut for the highest 2% near 10. For the sample, the highest values were picked, then their nearest neighbours and some sequences at random.

System: PfAP2-LT AP2 domain (GST-tagged)
Assay: gcPBM binding intensity (ln(normalized median fluorescence intensity)); higher = stronger DNA binding
How it was run: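 GST-tagged P. falciparum DNA-binding domains produced in E. coli were incubated for 1 h on an Agilent 4 × 180k array of primer-extended double-stranded 36-bp intergenic genomic probes with negative controls. Binding intensity is the highest Masliner-normalised natural-log median intensity across replicate spots of either probe orientation, with bound protein detected by Alexa488 anti-GST antibody at 488 nm.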

In order of rising “gcPBM binding intensity (ln)” value:
1. ATTTTTTTTAAACGAAGTACAATTTGTGCATTGGAA [XGTACX_site8109]  8.45 ± 0.39
2. ATGGTTTTTATTTTATGTACTTACTAAAATGAATAA [XGTACX_site4317]  8.52 ± 0.37
3. CGAAAAAATAAAAAAAAAATAAAATAAAATAAATAA [TGCATGCA_negctrl_site278]  8.56 ± 0.59
4. TATATTATTTATATTTGTACACAGCGATATGAAATA [XGTACX_site987]  8.56 ± 0.46
5. TTATATGTATGAACAAGTACATGCTATAATTATAAA [XGTACX_site1399]  8.57 ± 0.46
6. AAAAAAAAAAAAAAAACACACATTTGAAGAAAAAAA [CACACA_site7389]  8.58 ± 0.51
7. ATAATTATATAAATATATATAATATATATATGAAAA [XGTACX_negctrl_site357]  8.58 ± 0.58
8. AATATATATATATATATTTTTGTTAGAATATGGAAT [GTGCAC_negctrl_site434]  8.65 ± 0.32
9. ATATTCTTTTTATGTGGTACTAATTTTTTTTTTTTA [XGTACX_site3791]  8.66 ± 0.57
10. AATTTGATTATAAATTGTACATATATATATTAAAAG [XGTACX_site5461]  8.66 ± 0.35
11. TATTTTTATATATAATCACACATTGGAATGTTCTAA [CACACA_site5540]  8.67 ± 0.44
12. TATTTTTTTTGATATTGTACTTTTTTATTATTTTTT [XGTACX_site566]  8.76 ± 0.51
13. ATTGTATAAAAATGTACATGCAATAAATTTAGTTCT [TGCATGCA_site675]  8.77 ± 0.42
14. TTATATATAAATGTGTGTACTTATAAAATAATCATT [XGTACX_site5370]  8.78 ± 0.43
15. TATAACACACAATGATGTACATTACATTATTTTTTA [XGTACX_site2076]  8.79 ± 0.45
16. AAAACATAACATTGTTGTACTACTAATAAAATAAGT [XGTACX_site6149]  8.8 ± 0.52
17. CATATAATTATTTTCACACATATAACTACATCTATA [CACACA_site5915]  8.82 ± 0.43
18. AAATAAATAAATTAACGTACATAATAACATTAATAT [XGTACX_site8567]  8.86 ± 0.47
19. AAAAAAAAAAAAAAAAAAAAACACCCAAAAAAATAT [XGTACX_negctrl_site210]  8.86 ± 0.44
20. ATATTATATATGTATAGTACATATTATAAGAAAAAT [XGTACX_site3457]  8.87 ± 0.65
21. CAAATGTAGAAAATGTGTACATAAAAAAAAAAAAAA [XGTACX_site8276]  8.87 ± 0.47
22. TTTATAATATGTTATACATGCAGGTACCTTTTTGTA [TGCATGCA_site746]  8.9 ± 0.46
23. ATATATAAAAAAGCTAGTACACAAAAATATATAATG [XGTACX_site3001]  8.95 ± 0.54
24. TAATGGAGAAAAAAAAAACACACGGTACATTCAAAG [CACACA_site3117]  9.01 ± 0.46
25. AAAGAAAAAAAAAAAACACACAAAAAAAATCAAAAT [CACACA_site2871]  9.04 ± 0.57
26. ACATTCTATATATACACACATACATAATAAAGAAAG [CACACA_site2771]  9.05 ± 0.4
27. AGTTTGTCAATCAACACACACCTATTTATTATAGAT [CACACA_site7777]  9.1 ± 0.37
28. TTGAAGGTGGCAATGTGTACATAGAATAACCAGTGC [XGTACX_site4738]  9.15 ± 0.54
29. AAAAAAAAAAAAAGTACACACATACAGATAAATATA [CACACA_site5067]  9.16 ± 0.48
30. ATACATACATACATACGTACATATGTATATATATAT [XGTACX_site8498]  9.23 ± 0.14
31. ATAAAATACATATAAACACACATATAAACCGACATA [CACACA_site2477]  9.28 ± 0.38
32. TAATTTTTTAGACACACACACATATAAATATAAATA [CACACA_site6195]  9.37 ± 0.34
33. AAAAATGAAAGGTGTACACATACAAACATAGAAAGA [CACACA_site5020]  9.38 ± 0.52
34. AGGGACATATATATCACACACAAAAATTAGTCCCTT [CACACA_site2778]  9.39 ± 0.44
35. TATGAAGACACAAATACACACACTCAAAAAAAAAAA [CACACA_site2660]  9.41 ± 0.44
36. ATAACAATTATTTGTCGACACACGTATATGTTATTT [CACACA_site1766]  9.41 ± 0.38
37. TATATATTATGACCACCACACACCTATACGCATAAC [CACACA_site2447]  9.44 ± 0.085
38. AAATAAATAAAAAACACACACAAATAAATAAATATA [CACACA_site2249]  9.46 ± 0.39
39. GTACATACATAAAACACACACATATAGATTTATATA [CACACA_site6945]  9.47 ± 0.33
40. AAAATCACAAAACACACACACACAAAAAAAAAAAAA [CACACA_site1443]  9.49 ± 0.53
41. TATATATATAGACACACACACATATAAATAAATAAA [CACACA_site444]  9.56 ± 0.34
42. CATACACCCATACATACACACATACATACACCCATA [CACACA_site5124]  9.56 ± 0.31
43. TATATAAATATACACCCACACACATATATATATATA [CACACA_site9247]  9.61 ± 0.28
44. CACCCATAAATATACACACGCACAACACAAAATAAA [CACACA_site2903]  9.63 ± 0.41
45. TAAACACCCATACATACACACATACATACACCCATA [CACACA_site5125]  9.63 ± 0.18
46. TATAAATATACACCCACACACATATATAAATAAATA [CACACA_site7717]  9.65 ± 0.16
47. ATAAAGCACACCGACACACACATATTTATATTTATA [CACACA_site6620]  9.68 ± 0.43
48. TATATAAATAGACACACACACATATAAATATAAATA [CACACA_site6503]  9.69 ± 0.32
49. TAAATTTATAGACACACACACATATAAATAAATATA [CACACA_site6530]  9.71 ± 0.22
50. TAAAAGGATACATATACACACATATATATATATATA [CACACA_site2791]  9.72 ± 0.13
51. TACAAATATGGACACACACACATATTTATATTTATA [CACACA_site6420]  9.73 ± 0.4
52. AAAAAAAAAAAACACACACACACAAATATATAAAAA [CACACA_site1171]  9.77 ± 0.31
53. AAAAAAAAAAAAAAAACACACACATACACCCAAAAA [CACACA_site7910]  9.78 ± 0.23
54. AAAAAAAAAAAAAACACACACAACACCCATACCTTA [CACACA_site3621]  9.79 ± 0.057
55. TATACATATACATATACACACACACCCATAAATAAA [CACACA_site8372]  9.8 ± 0.22
56. AACACCCAAAAACACACACACATACATACATACATA [CACACA_site4411]  9.8 ± 0.23
57. TAAATTAAAAAAAATACACACACACCGACACATATA [CACACA_site9084]  9.84 ± 0.26
58. CCATAAAAAGGATACACACACACACGCACATATATA [CACACA_site6550]  9.92 ± 0.11
59. AAAAAAAAAAAAAAAACACACACAACACCCATACCT [CACACA_site9208]  9.92 ± 0.14
60. TATAAATATACACCCACACACATATATATATATATA [CACACA_site3745]  9.94 ± 0.16
61. GCCAAAAGGATATGCACACACACACCCATATATATA [CACACA_site2198]  9.94 ± 0.42
62. AATACATATAAAAGTACACACACACCCATATATATA [CACACA_site8220]  9.97 ± 0.13
63. AAAAAAAAAAAACACACACACACATACCCATACATA [CACACA_site5575]  9.98 ± 0.22
64. TACCCACTAAAATACACACACACACCCACATATATA [CACACA_site6141]  10 ± 0.42
65. TACATATACATATACACACACACACCCAAATAAATA [CACACA_site1344]  10.04 ± 0.05
66. CACCCACCCACATACACACACATACACATATATATA [CACACA_site1722]  10 ± 0.22
67. AAAGATAAAAAAAGTACACACACACCGATATATATA [CACACA_site9006]  10 ± 0.14
68. AAATAAAGCACACCGACACACACATATATATATATA [CACACA_site8256]  10.03 ± 0.057
69. AGATAAAAAAAGTACACACACACATATATATATATA [CACACA_site3072]  10.02 ± 0.014
70. TATACGCATATATACACACACATATATATATATATA [CACACA_site3416]  10.1 ± 0.11
71. AAAAAAAATACATACACACACACACCCACATATATA [CACACA_site3561]  10.13 ± 0.05
72. TATACACCCTAAAATACACACACACCCACCCATATA [CACACA_site9380]  10.06 ± 0.078
73. CATATAAATAGACACACACACACATATAAATAAATA [CACACA_site7156]  10.1 ± 0.4
74. AATAAATTTAGACACACACACACATATAAATAAATA [CACACA_site6531]  10.1 ± 0.23
75. TACAGATAAAAGTACACACACACACCGATATATATA [CACACA_site4675]  10.12 ± 0.099
76. CAAAAGGATAGGCACACACACACACCGATATATATA [CACACA_site8685]  10.1 ± 0.21
77. AAGGATATAACATACACACACACACCCATATATATA [CACACA_site4142]  10.08 ± 0.099
78. TACATATAAAAGTACACACACACACCCATATATATA [CACACA_site941]  10.1 ± 0.3
79. CCATAAAAAGGATACACACACACACCCACATATATA [CACACA_site903]  10.1 ± 0.32
80. CATATATACGCATACACACACACACCCACACCCACA [CACACA_site1725]  10.16 ± 0.05
81. AAAAAAAAAATACATACACACACACCCACCCATATA [CACACA_site9187]  10.18 ± 0.021
82. TACACGCTAAAATACACACACACACCCACATATATA [CACACA_site4153]  10.2 ± 0.11
83. CAAAAGGATAGGCACACACACACACCCATATATATA [CACACA_site2199]  10.2 ± 0.23
84. CCATAAAAAGGATACACACACACACCGACATATATA [CACACA_site4653]  10.2 ± 0.23
85. AAAAAAAAAAAACACACACACACACCCAAATATATA [CACACA_site150]  10.22 ± 0.028
86. AAAACACCCAAACACACACACACATATATATATATA [CACACA_site9119]  10.2 ± 0.35
87. AAAAAATCAAAACACACACACACACCCAAAAAAAAA [CACACA_site1444]  10.2 ± 0.37
88. AAAAAAAAAAAAAACACACACACACCCAAATATATA [CACACA_site1169]  10.2 ± 0.44
89. AAAAAAAAAAAAAACACACACACACCCATACACATA [CACACA_site2860]  10.19 ± 0.078
90. AAAAAAAAAAAAAACACACACACACCCATACCCATA [CACACA_site5577]  10.215 ± 0.0071
91. ACCCATAAAAAGGATACACACACACCCACCCATATA [CACACA_site8205]  10.3 ± 0.29
92. AAAATACACGCATACACACACACACCGACACATATA [CACACA_site4523]  10.4 ± 0.28
93. AAAATACACGCATACACACACACACCCACCCATATA [CACACA_site639]  10.4 ± 0.14
94. AAAAAAAAAAAACACACACACACACCCATACATACA [CACACA_site707]  10.4 ± 0.14
95. ATAAAGCACACCGACACACACATATATATATATATA [CACACA_site1047]  10.54 ± 0.099
